A selection: hits, their analogues and other compounds. The true share with any hit is near 7.3%.
NPC1 prom act: qHTS Assay for NPC1 Promoter Activators; Huh7 NPC1 promoter luciferase reporter, 24 h; Potency, µM (titrated, usually from 9.22 µM), actives largely listed as activators; 320,000 tested, 2.4% active; AID 485313, 2010; note: nearly all actives have a fitted effect of over 60% in size
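Stable NPC1-promoter luciferase Huh7 line; cpd (DMSO) 24 h, 37 °C, 5% CO2; Amplite luciferase reagent 10 min RT; luminescence readout. qHTS format.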
SMN2 splice up: qHTS Assay for Enhancers of SMN2 Splice Variant Expression; HEK293 SMN2-luciferase splicing reporter, luminescence, 30-36 h; AID 1458, 2008; Potency, µM (top dose mostly 46.1 µM), hits mostly activators; 210,000 tested, 2.8% active; note: nearly all actives have a fitted effect of over 55% in size
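HEK293 cells carry an SMN2 minigene-luciferase reporter in which exon 7 inclusion puts luciferase in frame. Cells were seeded at 2000 cells/well, attached for 10-12 hours, then exposed to compounds for 30-36 hours at 37C before ONE-Glo luminescence.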
ELG1 genotoxic: qHTS screen for small molecules that induce genotoxicity in human embryonic kidney (HEK293T) cells expressing luciferase-tagged ELG1; HEK293T ELG1-luciferase reporter, luminescence, 16 h; Potency, µM (titrated, usually from 46 µM), hits mostly activators; 330,000 tested, 1.3% active; AID 504466, 2011; note: nearly all actives have a fitted effect of over 60% in size
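Reporter readout depends on ELG1 protein level, which increases with genetic stress. After 16 hr compound exposure at 37 °C, luciferase activity was quantified using ONE-Glo.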
Luc counter: Counterscreen for Luciferase (Kinase-Glo TM) Inhibition; Kinase-Glo luciferase, ATP luminescence, 8 min; 200,000 tested, 0.28% active; Luciferin 4-monooxygenase (Photuris pensylvanica), Q27757; Potency, µM (doses to about 38.3 µM), hits mostly inhibitors; note: nearly all actives have a fitted effect of over 60% in size
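Compound is pinned into ATP-containing buffer (10 uM ATP, imidazole pH 7.2, 7 mM MgCl2). Kinase-Glo luciferase reagent is then added. Light output is recorded following an 8-min room-temperature incubation.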
FLuc modulator: qHTS profiling assay for firefly luciferase inhibitor/activator using purifed enzyme and Km concentrations of substrates (counterscreen for miR-21 project); Luciferin 4-monooxygenase (Photinus pyralis), P08659; purified FLuc, Km substrates, luminescence inhibition; Potency, µM (titrated, usually from 57.5 µM), actives largely listed as inhibitors; 360,000 tested, 6.9% active; note: nearly all actives have a fitted effect of over 55% in size
Target sequence (P08659 whole entry, looked up): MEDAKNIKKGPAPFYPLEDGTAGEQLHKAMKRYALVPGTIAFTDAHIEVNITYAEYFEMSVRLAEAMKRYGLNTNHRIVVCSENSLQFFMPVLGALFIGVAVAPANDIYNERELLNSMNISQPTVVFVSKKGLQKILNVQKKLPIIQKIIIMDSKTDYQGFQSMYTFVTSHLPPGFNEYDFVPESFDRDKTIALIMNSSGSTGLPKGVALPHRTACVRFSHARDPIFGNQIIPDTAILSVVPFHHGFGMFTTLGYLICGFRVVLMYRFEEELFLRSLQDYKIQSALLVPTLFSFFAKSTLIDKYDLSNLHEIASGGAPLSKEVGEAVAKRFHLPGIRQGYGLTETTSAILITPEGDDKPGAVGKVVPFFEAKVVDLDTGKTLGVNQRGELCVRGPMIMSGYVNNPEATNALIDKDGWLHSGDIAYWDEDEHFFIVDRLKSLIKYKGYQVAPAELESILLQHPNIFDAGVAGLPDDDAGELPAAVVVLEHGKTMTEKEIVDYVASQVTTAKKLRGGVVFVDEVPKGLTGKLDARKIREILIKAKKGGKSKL
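Purified P. pyralis luciferase (10nM final) with 10uM D-luciferin and 10uM ATP (Km levels) in 50mM Tris acetate pH 7.5, 10mM Mg acetate, 0.01% Tween-20, 0.05% BSA; qHTS 6-point titration, ~60 µM downward; luminescence read.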
Rab9 promoter act: qHTS Assay for Rab9 Promoter Activators | 320,000 tested, 2.8% active | Potency, µM (titrated, usually from 9.22 µM), usual class: activators | Huh7 Rab9 promoter-luciferase reporter, luminescence, 24 h; note: nearly all actives have a fitted effect of over 60% in size
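Quantitative HTS format; Huh7 Rab9-luciferase reporter cells (1500/well) receive compound 2 h post-plating, incubate 24 h at 37 °C, then get luciferase reagent for 10 min before luminescence reading.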
A number is an active result; – = inactive; ? = inconclusive; · = no result given; ! = not active in a repeat; [ ] = dose if it differs, or a comment. Calls come from the whole dose curve; as a rule, active = well fitted curve in the direction sought with a large enough effect; inconclusive = small, poorly fitted or top-dose-only effect, or another doubt; inactive = no such curve, though single readings can be large; an effect the other way counts as inactive or inconclusive.

SMILES | NPC1 prom act | SMN2 splice up | ELG1 genotoxic | Luc counter | FLuc modulator | Rab9 promoter act
O=c1c(-c2cc(-c3ccc(F)cc3)nc3c2COc2ccc(Cl)cc2-3)coc2ccc(F)cc12 | · | – | · | · | – | ·
Cc1[nH]n(-c2ccccc2)c(=O)c1-c1ccc(Cl)cc1 | – | – | – | – | ? | –
Cc1c(NC(=S)N/N=C/c2ccc(Br)cc2)c(=O)n(-c2ccccc2)n1C | – | · | – | · | – | –
CCN(Cc1ccccc1)C(=O)c1cc(-c2ccccc2)n[nH]1 | · | · | · | · | 15.1µM | ·
CCOC(=O)N1CCc2c(sc(NCc3ccc(OC)c(Br)c3)c2C(=O)Nc2cc(OC)ccc2OC)C1 | · | · | · | · | – | ·
O=C(O)c1ccccc1NS(=O)(=O)c1ccc2ccccc2c1 | – | · | – | · | 15µM | –
N[C@@]1(C(=O)O)CN[C@@H](C(=O)O)C1 | · | – | · | · | · | ·
COc1ccc(NC(=O)Cn2cc(C(=O)c3ccc(C)c(C)c3)c(=O)c3cc(OC)ccc32)cc1 | · | – | · | · | – | ·
CCOc1ccccc1NC(=O)N1CCc2c(sc(C)c2CC)C1c1ccccc1 (configuration not stated) | · | · | · | · | – | ·
COC(=O)c1cc(Nc2nc3ccccc3nc2NS(=O)(=O)c2ccc(C)cc2)ccc1Cl | · | – | · | · | 19µM | ·
O=C1C2=C(S[C@@H]3O[C@H](CO)[C@@H](O)[C@H](O)[C@H]3O2)C(=O)c2ccccc21 | · | – | · | – | · | ·
O=C(c1ccc(-n2c(=O)c(=O)[nH]c3ccccc32)cc1)N1CCCN(Cc2ccccc2)CC1 | · | · | · | – | · | ·
Nc1[nH]c(N=NC(=O)c2ccc(F)cc2)c2ccccc12 | ? | · | ? | ? | 7.6µM | 4µM
O=C(CSc1nnc(NC(=O)c2c(F)cccc2F)s1)NC1CCCC1 | – | · | – | · | – | –
Cc1cc2nc(-c3ccc(OCc4ccccc4F)cc3)cc(C(F)(F)F)n2n1 | · | – | · | · | – | ·
Cc1cc(C)c(C(=O)Cn2nc(C(=O)O)c3ccccc3c2=O)cc1C | – | · | – | · | 6µM | –
Cc1nc2ccccc2nc1N/N=C/c1ccc(O)cc1 | – | · | ? | · | 8.5µM | –
CCOC(=O)c1ccccc1NC(=O)Cc1c(C(=O)O)c(C)cn1C | · | · | · | · | – | ·
CCSc1nnc(NC(=O)c2ccc3ccccc3n2)s1 | ? | 14µM | ? | – | 12µM | ?
COc1ccc(NC(=O)N2CCc3c(sc4c3CCCC4)C2c2ccccc2OC)cc1 (configuration not stated) | · | · | · | · | – | ·
CSc1nsc(N/N=C/c2ccc3c(c2)OCO3)c1C#N | 2.5µM | 5.6µM | ? | – | 1.7µM | 0.79µM
Cc1noc(C)c1C(=O)N1CCC2(CC1)CN(c1ccccc1)C2 | · | – | · | – | · | ·
Cc1ccccc1-c1noc(CSc2nc(-c3ccc(F)cc3)cc(=O)[nH]2)n1 | · | · | · | · | – | ·
COc1ccc2c(c1)CCc1c(C(=O)N3CCOCC3)noc1-2 | 3.98µM | 12.6µM | 11.6µM | – | 10.7µM | 3.16µM
CCOc1oc(-c2ccc(OC)cc2)nc1C(F)(F)F | – | – | – | – | – | –
SMILES | NPC1 prom act | SMN2 splice up | ELG1 genotoxic | Luc counter | FLuc modulator | Rab9 promoter act
COc1cc(/C=N/Nc2nc(-c3ccc(S(=O)(=O)N(C)C)cc3)cs2)ccc1O | – | · | – | · | 3.38µM | –
COc1ccc(C(=O)COC(=O)CCN2C(=O)C3C4CCC(C4)C3C2=O)cc1 (configuration not stated) | – | – | – | – | ? | –
Cc1ccc2nc(-c3cccc(Br)c3)cc(C(=O)NCC3CCCO3)c2c1 (configuration not stated) | – | · | – | · | ? | –
O=c1[nH]c2ccc(Cl)cc2c(O)c1-c1ccccc1 | – | – | – | – | 9.53µM | –
COCc1nn2c(N)c(-c3ccccc3)cnc2c1-c1ccccc1 | 2.82µM | · | ? | · | 0.849µM | 2.82µM
CN(c1ccccc1)S(=O)(=O)c1nnc(NC(=O)COc2ccccc2)s1 | – | · | – | · | 0.426µM! | –
CCOC(=O)Cc1csc(NC(=O)c2ccco2)n1 | ? | 7.9µM | 16µM | – | ? | ?
CC(C)(C)NC(=O)CN(C(=O)CCC(=O)Nc1nccs1)c1ccc2c(c1)OCCO2 | – | · | – | · | – | –
CCOc1ccc(-c2cc3c(=O)n(Cc4nc(-c5ccc(OC)cc5OC)oc4C)ccn3n2)cc1Cl | · | – | · | · | – | ·
CC(C)(C)c1ccc(C(=O)NCC(=O)OCC(=O)Nc2ccc3c(c2)OCCO3)cc1 | – | – | – | – | 3.4µM | –
N#Cc1c(NC(=O)CSc2nnc(-c3ccccc3)o2)sc2c1CCCC2 | – | ? | – | – | – | –
COc1ccc(CNc2ccc3cc(S(=O)(=O)N4CCCCC4)ccc3n2)cc1 | · | · | · | · | – | ·
O=C(CSc1oc(-c2ccc(F)cc2)nc1S(=O)(=O)c1ccc(Cl)cc1)c1ccccc1 | · | – | · | · | – | ·
NC(=O)c1ccc(-c2noc(-c3ccccc3F)n2)cc1 | 0.32µM | · | ? | · | 3µM | 0.32µM
Cc1nc(NC(=O)c2cc3c(s2)CCCCC3)sc1C(=O)N(C)C | ? | ? | ? | – | 13µM | ?
Cn1cnnc1SCC(=O)Nc1ccc(C#N)cc1 | · | – | · | · | – | ·
CC1Oc2ccccc2C=C1/C=N/NC(=O)c1ccccc1O (configuration not stated) | ? | 12.6µM | – | – | 1.69µM | ?
CCOC(=O)Cc1csc(NC(=O)c2ccc(Br)cc2)n1 | – | · | – | · | 21µM | –
O=C1O/C(=C\c2ccccc2)c2ccccc21 | – | – | – | – | 12µM | –
CC1CCN(Cc2c(O)ccc3c(=O)c(-c4ccc(Cl)cc4)c(C(F)(F)F)oc23)CC1 | · | – | · | · | – | ·
O=C(N/N=C/c1ccncc1)c1ccc(COc2cccc3cccnc23)cc1 | – | – | – | – | – | –
CC1(C)CCCN(Cc2c(O)ccc3c(=O)c(-c4nc5ccccc5s4)c(N)oc23)C1 | – | · | ? | · | 6.01µM | ?
Cc1ccc(NC(=O)CN2C(=O)c3cccnc3Oc3ccc(Cl)cc32)cc1 | · | · | · | · | – | ·
O=C(CSc1nc(NS(=O)(=O)c2ccccc2)cc(=O)[nH]1)Nc1ccc(F)cc1 | – | – | – | – | – | –
Cc1cc(C)c2nc(N3CCC(C(=O)NCc4ccccn4)CC3)sc2c1 | – | – | – | – | 16.9µM | –
SMILES | NPC1 prom act | SMN2 splice up | ELG1 genotoxic | Luc counter | FLuc modulator | Rab9 promoter act
Cc1ccc(-c2cc(-c3nnc(SCC(=O)N(C)CCC#N)n3N)c3ccccc3n2)cc1 | – | – | – | – | 11µM | –
CS(=O)(=O)N1CCN(c2ccc(NC(=O)Cc3ccccc3)cc2)CC1 | – | – | – | – | – | –
CCOC(=O)c1[nH]c2ccccc2c1NC(=O)c1ccc(OC)c(OC)c1 | · | – | · | · | – | ·
CC(NC(=O)Nc1ccc(Cl)cc1)c1ccc2c(c1)OCO2 (configuration not stated) | – | · | – | · | – | –
COCCn1c(C)cc(C(=O)CSc2cc(C)c3ccccc3n2)c1C | – | – | – | – | 13µM | –
COC(=O)c1cccc(NC(=O)c2onc3c2CCCC3)c1 | 0.4µM | 0.79µM | 0.82µM | ? | 0.85µM | 0.32µM
CCOC(=O)C(C)n1nc(C)c2sc3ccccc3c2c1=O (configuration not stated) | – | – | – | – | – | –

Screening data (PubChem BioAssay)
